ANO1 block – mouse TMEM16A channel inhibition, primary screen; HEK293 TMEM16A/YFP iodide influx fluorescence, ionomycin; normalized B-score (activity score, 25-100; higher = stronger inhibition) at 10 µM; 310,000 tested, 1.2% active; AID 588511;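 active means ratio plate-corrected score three or more library SD toward inhibition, starting fluorescence score within five deviations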;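 further: score derived from kinetic fluorescence span divided by baseline fluorescence per well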
TLR4-MyD88 BLA – inhibitors of human TLR4-MyD88 binding; O00206+Q99836; HeLa CL3-4 TLR4/MyD88 BLA complementation, FRET ratio; inhibition, % at 8.4 µM; 200,000 tested, 0.18% active; in the data active means inhibition above about 25%;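 further: 0% = vehicle and 100% = reference inhibitor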
TLR9-MyD88 block – TLR9-MyD88 interaction inhibition; Q9NR96+Q99836; CHO BLA complementation TLR9-MyD88, CCF4 FRET ratio; inhibition, % at 4.98 µM; 340,000 tested, 0.21% active;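 active means inhibition above the mean over all tested compounds plus 3 SD, cut at about 21% in these data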;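 further: 0% = DMSO only wells and 100% = clavulanate BLA inhibitor control wells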
ANO1 activ – activates or potentiates the mouse TMEM16A chloride channel; Q8BHY3; HEK293 TMEM16A/YFP-H148Q/I152L, iodide quench fluorescence; stronger effect = lower value; B-score at 10 µM; 340,000 tested, 0.3% active; AID 623877;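 active means fluorescence-ratio B-score plate-corrected deviation score at least 3 library SD below zero, with starting fluorescence score within 5 deviations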;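 further: channel opened by trigger with iodide after compound preincubation; score built on the fluorescence ratio of max minus min over baseline; more negative score means more quench and so TMEM16A activation or potentiation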
NOD2 RIPK2 PPI – blocks binding of human NOD2 to RIPK2 | O43353 | CHO BLA complementation NOD2-RIPK2, CCF4 ratio | inhibition, % at 4.98 µM | 360,000 tested, 0.38% active | AID 624267; in the data active means inhibition above about 21%;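 further: 0% = vehicle only and 100% = reference blocker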
Target sequence (O43353 whole entry, looked up): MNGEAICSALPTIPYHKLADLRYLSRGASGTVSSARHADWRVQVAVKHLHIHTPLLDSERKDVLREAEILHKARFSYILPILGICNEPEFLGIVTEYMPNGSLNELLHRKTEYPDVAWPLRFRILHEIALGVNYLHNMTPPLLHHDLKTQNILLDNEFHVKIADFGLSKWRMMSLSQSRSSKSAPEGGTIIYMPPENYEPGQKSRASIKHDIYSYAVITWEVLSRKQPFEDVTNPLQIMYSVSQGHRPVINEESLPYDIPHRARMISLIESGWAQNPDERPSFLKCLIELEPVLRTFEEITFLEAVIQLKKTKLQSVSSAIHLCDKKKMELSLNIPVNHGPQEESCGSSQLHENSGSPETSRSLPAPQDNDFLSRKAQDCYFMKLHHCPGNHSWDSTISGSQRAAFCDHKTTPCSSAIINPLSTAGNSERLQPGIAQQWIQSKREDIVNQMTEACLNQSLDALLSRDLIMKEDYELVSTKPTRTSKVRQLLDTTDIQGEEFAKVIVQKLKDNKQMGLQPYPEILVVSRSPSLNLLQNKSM
m5-HT2A agonist – agonists of mouse serotonin 5-HT2A receptor (HTR2A). P35363. CHO-K1 mHTR2A beta-arrestin complementation, luminescence; percent of 30 µM serotonin response. activation, % at 7.6 µM. 360,000 tested, 0.66% active;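 active means activation above a run cutoff, the mean activation of all tested compounds plus 3 SD, cut at about 14% in these data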;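 further: 0% = plate median of compound wells and 100% = 30 µM serotonin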
MOR ag counter – OPRM1 agonism in mouse HTR2A counterscreen | AID 624380 | shares compounds with m5-HT2A agonist | 2,300 tested, 5.3% active | activation, % at 9.3 µM | U2OS OPRM1 beta-arrestin PathHunter, luminescence; DMSO 0%, DAMGO 9.3 µM 100%;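 active means mean activation above the mean of DMSO-only wells plus 3 SD, cut at about 0.5% in these data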
HTR2A ag conf – confirmation of mouse HTR2A serotonin receptor agonists; shares compounds with m5-HT2A agonist; CHO-K1 PathHunter beta-arrestin recruitment, luminescence; DMSO 0%, 30 µM serotonin 100%; activation, % at 7.6 µM; 2,300 tested, 19% active;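 active means mean activation across triplicates above the hit threshold derived in the original primary screen, cut at about 15% in these data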
* marks the source's active call; other numbers are inactive results; i = inactive; x = not tested or not shown. Sampled rows, rich in hits. Any-hit rate of the full collection: about 2.4%.

SMILES	ANO1 block	TLR4-MyD88 BLA	TLR9-MyD88 block	ANO1 activ	NOD2 RIPK2 PPI	m5-HT2A agonist	MOR ag counter	HTR2A ag conf
O=C(NC(=S)Nc1ccccc1N1CCCCC1)c1ccc(F)cc1Cl	i	x	4	i	2	17*	-1	-5
C/C(=N\NC(=O)Cc1ccc(O)cc1)c1cccnc1	i	x	-12	i	-17	-10	x	x
O=C(Nc1nnc(-c2ccccc2)o1)c1ccc(Cl)cc1	i	0	4	i	-7	6	x	x
Cc1cccc(CCNC(=O)C2CCCN(S(=O)(=O)c3cnc[nH]3)C2)c1 (configuration not stated)	i	-7	11	i	6	15*	-1	-5
CC1(C)CC(=O)C(C=NCC2CCN(C(=O)Nc3ccc(Cl)c(Cl)c3)CC2)=C(O)C1	i	10	2	i	-3	1	x	x
O=C(NCCc1ccccc1)C1CCCN(S(=O)(=O)c2cnc[nH]2)C1 (configuration not stated)	i	8	-3	i	-5	-2	x	x
CC1=NN(C(C#N)c2ccccc2O)C(C)(C)C1 (configuration not stated)	i	-6	2	i	-9	4	x	x
C=CCN1CCc2nc(N)sc2CC1	x	-3	7	i	-7	50*	-1	151*
CCOC(=O)C1C(=O)CC(=O)CC1CC(C)SCC (configuration not stated)	i	13	-40	i	-6	1	x	x
Cc1cn(CCOc2ccc(Cl)cc2)c(=O)[nH]c1=O	i	x	12	i	6	17*	-1	-4
CCC(=O)c1ccc(OCC(=O)Nc2ccc3c(c2)OCCO3)cc1	x	x	0	i	-2	4	x	x
Cc1nc2ccc(NC(=O)c3oc4ccc(F)cc4c3C)cc2s1	x	x	-22	i	5	5	x	x
Cc1ccc(-c2cn(-c3ccc(SC(F)F)cc3)c3[n+]2CCC3)cc1	i	-6	-1	i	3	-4	x	x
Nc1nnnn1/N=C/c1cc(Cl)cc(Cl)c1OCc1ccc(Cl)cc1Cl	i	-1	4	i	-3	-4	x	x
Cc1ccc(/C=C/C(=O)O)cc1S(=O)(=O)Nc1ccccc1C(=O)O	i	-9	5	i	-2	-4	x	x
CC1=C(Sc2ccccn2)C(=O)NC(C)(C)C1	i	5	-3	i	-6	0	x	x
Nc1oc2ccccc2c(=O)c1-c1ccc2c(c1)OCO2	i	x	-2	i	-6	-4	x	x
O=C(Nc1ccc2oc(-c3ccncc3)nc2c1)c1ccc2c(c1)OCCO2	i	x	1	i	-1	-1	x	x
Cc1ccc(/C=C(\C#N)C(=O)Nc2c(C)cccc2C)s1	i	4	-10	i	7	6	x	x
Cc1ccccc1OCC(O)Cn1nnc2ccccc21 (configuration not stated)	i	-2	1	i	-1	-4	x	x
Cc1nc2sc(C(c3ccco3)N3CC(C)OC(C)C3)c(O)n2n1 (configuration not stated)	i	1	3	i	-7	23*	0	-3
COc1ccc(N2C(=O)CCC2(C#N)c2ccc(OC)cc2)cc1 (configuration not stated)	i	20	1	i	0	-1	x	x
CCC1Sc2ccc(S(=O)(=O)CCC(=O)Nc3ccccc3Br)cc2NC1=O (configuration not stated)	i	x	-7	i	-8	-1	x	x
CC(C)(C)c1ccc(CC(=O)N2CCC2(C)C(=O)NS(=O)(=O)c2cccc(OC(F)F)c2)cc1 (configuration not stated)	x	x	x	x	0	16*	0	4
CSc1cccc(NC(=S)N(CCCN2CCCC2)Cc2cccs2)c1	i	0	4	i	-2	43*	-1	15*
SMILES	ANO1 block	TLR4-MyD88 BLA	TLR9-MyD88 block	ANO1 activ	NOD2 RIPK2 PPI	m5-HT2A agonist	MOR ag counter	HTR2A ag conf
CC1COC(c2cccn2Cc2ccccc2Cl)=N1 (configuration not stated)	i	-11	3	i	-12	24*	0	-2
O=C(Nc1ccccc1)OCC1COC(c2ccccc2)(c2ccccc2)O1 (configuration not stated)	x	x	-10	i	-1	-5	x	x
O=C(CCC(=O)c1ccccc1)NCCc1c[nH]c2ccccc12	i	7	-6	i	-9	21*	-1	11
CCOC1=C2[C@@H](CN(S(=O)(=O)c3ccc(C)cc3)[C@H]2c2ccc(Cl)cc2)[C@H]2C(=O)N(c3ccccc3)C(=O)[C@H]2C1	x	x	x	x	-2	21*	-1	-2
Cc1cccc(-n2ncc3c2CCCC3NC(=O)CCN2CCCO2)c1C (configuration not stated)	i	x	3	i	-4	16*	-1	2
CN1CCN(C(=S)Nc2ccc(Cl)c(Cl)c2)CC1	i	-16	4	i	-15	-2	x	x
Cc1cc(C(O)c2ncc(-c3ccc(Oc4ccccc4)cc3)[nH]2)ccc1F (configuration not stated)	x	x	x	x	7	21*	0	-6
OCC1(Cc2ccc(Cl)cc2)CCN(CC2CC=CCC2)CC1 (configuration not stated)	i	-1	-7	i	-8	15*	0	14
COC(=O)[C@@]1(C)[C@H]2C(=O)N(C)C(=O)[C@H]2[C@H]2CN=C(SCc3ccccc3)N21	x	x	-6	x	2	17*	-1	-4
O=C(NCC(c1ccco1)N1CCN(c2ccccc2F)CC1)C1CCCCC1 (configuration not stated)	i	x	-7	i	-17	17*	0	48*
CC1CC(C)CN(CCOCCSc2ccccc2)C1 (configuration not stated)	i	-4	-16	i	-7	16*	0	1
Nc1c(C(=O)N2CCCCC2)sc2nc3c(cc12)CCCC3	i	x	0	i	-3	-5	x	x
CC(C)C[C@@H](CN1CCC[C@H]1CN1C(=O)C(=O)NC[C@@H]1Cc1ccccc1)N1C[C@H](Cc2ccc(O)cc2)N(CC2CCCCC2)C(=O)C1=O	x	x	x	x	-9	15*	0	-3
O=C(c1cccnc1)N1CCN(S(=O)(=O)c2ccc(Cl)cc2)CC1	i	14	-8	i	-6	15*	-1	-3
Cc1cccnc1C1=NOC(Cc2ccccc2)C(=O)N1Cc1ccc(F)cc1 (configuration not stated)	x	x	x	x	-1	-2	x	x
COc1cccc(C(=O)NCCS(=O)(=O)N2CCC(C)CC2)c1	i	x	-4	i	1	14*	0	-5
CCc1nn2c(=O)cc(COC(=O)c3cc(Cl)c(OC)c(OC)c3)nc2s1	x	x	0	i	-15	17*	0	-3
